Measurements: PubChem BioAssay AID602252 (Broad Institute, 2012)
Among all 300,000 compounds or so, about 2,700 (0.9%) were called active.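 How the source made its calls: active means mean inhibition of at least 30% with at least half of replicates also reaching 30%; inconclusive means no clear call, values can overlap the other calls; inactive means the rest.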 The full list was thinned out, with actives kept by preference.

target: Golgi-associated PDZ and coiled-coil motif-containing protein (Homo sapiens) (UniProt Q9HD26); assay: blockade of CAL PDZ-reporter peptide interaction – biochemical, fluorescence polarization, untagged CAL PDZ, HTS, primary screen (AID 602252); conditions: purified CAL PDZ, TMR-peptide fluorescence polarization, 1 h; at 24.9 µM; active compounds read high;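 further: 0% = DMSO neutral control and 100% = excess unlabeled competitor peptide PRC23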

SMILES | inhibition
CCN1CCN(CCNC(=O)c2ccc3c(c2)NC(=O)/C(=C\c2ccc(OC)c(OC)c2)S3)CC1 | 55.5% (active)
O=C(NC1CCCCC1)N1CCc2[nH]c3ccccc3c2C1 | 73.4% (active)
O=C(COC(=O)COc1cccc(F)c1)NCC1CCCCC1 | -0.678% (inactive)
O=C(NC(=S)Nc1ccc(Br)cc1F)C1CCCCC1 | -6.68% (inactive)
CCOC(=O)C1=C(C)N(C[C@@H]2CC[C@@H](Cc3ccc(-c4ccccc4)cc3)O2)C(=O)NC1c1ccc([N+](=O)[O-])cc1 (stereo partly drawn) | -2.42% (inactive)
Nc1ncnc2c1ncn2[C@@H]1O[C@H](CNCc2cccn2-c2nccs2)[C@@H](O)[C@H]1O | -2.1% (inactive)
CCC1([N+](=O)[O-])COC(c2ccc(C(C)C)cc2)OC1 (stereo not drawn) | 2.08% (inactive)
Cc1c(NC(=O)CCCOc2ccccc2)cccc1[N+](=O)[O-] | 47.4% (active)
COc1ccccc1N1CCN(/N=C\C(Br)=C\c2ccccc2)CC1 | 1.35% (inactive)
O=C(Cc1ccc(S(=O)(=O)N2CCOCC2)s1)Nc1ccc(Br)c(C(F)(F)F)c1 | -2.21% (inactive)
CCC(=O)Nc1ccc2c(c1)nc(CCN1CCN(c3ccccn3)CC1)n2C | -15.1% (inactive)
CCCn1c(=O)c(C(=O)Nc2cc(C)ccn2)c(O)c2ccccc21 | -3.7% (inactive)
Fc1ccccc1-c1cc2cc3c(cc2cn1)OCO3 | -3.15% (inactive)
O=C(O)CN(Cc1ccco1)S(=O)(=O)c1ccc(F)cc1 | 41.2% (active)
O=C(C[C@H]1C/C=C\C[C@@H](NC(=O)OCC2c3ccccc3-c3ccccc32)C(=O)O[C@@H](c2ccccc2)CNC1=O)N[C@H](CO)Cc1ccccc1 | 3.89% (inactive)
CC1=NN(c2ccc(Cl)c(C(=O)O)c2)C(=O)/C1=C/c1ccc(-c2ccccc2[N+](=O)[O-])o1 | 64% (active)
COc1cc(C2c3cc4c(cc3C(O)C3COC(=O)C23)OCO4)cc(OC)c1OC (stereo not drawn) | -1.27% (inactive)
CSc1ccccc1NC(=O)c1cnc2sc(C)cn2c1=O | -2.14% (inactive)
CCOc1ccc(S(=O)(=O)N2CCN(C(=O)c3oc4ccccc4c3C)CC2)cc1 | 2.11% (inactive)
COc1ccc(C(=O)NCc2nnc(SCC(=O)Nc3cccc(OC)c3)o2)cc1 | -4.41% (inactive)
O=C(COC(=O)c1ccco1)Nc1ccc(Cl)cn1 | -5.62% (inactive)

SMILES | inhibition
C=CCSc1nc2c(c(=O)[nH]c(=O)n2C)n1Cc1ccccc1 | 59.3% (active)
COc1ccc(C(=O)Nc2cccc(/C=C(/CCC(=O)O)c3nc4ccccc4s3)c2)cc1 | -1.62% (inactive)
O=C(Nc1ccc(S(=O)(=O)N2CCOCC2)cc1)C1CCN(S(=O)(=O)c2ccc(Cl)cc2)CC1 | -10.9% (inactive)
COc1ccc(CNc2nc(NCc3ccc(OC)cc3)c3ncn(C4CCCC4)c3n2)cc1 | 2.25% (inactive)
C/C(=N/Nc1nc(-c2ccccc2)c(CC(=O)O)s1)c1ccccc1 | 2.17% (inactive)
Cn1c(CCC(=O)Nc2ccccc2F)nnc1SCC(=O)Nc1ccccc1Cl | 63.9% (active)
COc1ccc(N2CCN(C(CNS(=O)(=O)c3ccc(C)cc3)c3ccccc3)CC2)cc1 (stereo not drawn) | -2.12% (inactive)
COc1cc2c(cc1OC)C(Cc1cc(OC)c(OC)cc1[N+](=O)[O-])=NCC2 | -3.58% (inactive)
O=c1oc2ccccc2c(=O)c2ccccc12 | 39.9% (active)
CN(C(=O)c1cccc(NC(=O)Cc2ccc(NC(=O)C3CCN(C(=O)C4CCCCC4)CC3)cc2)c1)C1CCC1 | -2.99% (inactive)
Cc1cc2c(cc1C)NC1(C[C@H]3CCC(=O)N4CC[C@@H](C1)[C@@H]34)C(=NC(C)(C)CC(C)(C)C)N2 (stereo partly drawn) | -3.52% (inactive)
O=C(NCCc1c[nH]c2ccc(Cl)cc12)c1ccc([N+](=O)[O-])cc1 | -7.41% (inactive)
CSCCC(NS(=O)(=O)c1ccc(C)cc1)C(=O)N(C)CC(=O)Nc1ccccc1Br (stereo not drawn) | 0.255% (inactive)
Cc1ccc(C(=O)N2CCCC(c3ccccc3)=N2)cc1 | 4.38% (inactive)
Cc1cnc(NC(=O)CSc2c(Cl)cccc2Cl)s1 | -4.72% (inactive)
CCN(CC(=O)Nc1cc(Cl)ccc1C)C(=O)CSCc1ccccc1 | -0.344% (inactive)
O=C(CC1Sc2ccccc2NC1=O)NNc1ccc(Cl)c(Cl)c1 (stereo not drawn) | -5.96% (inactive)
Cc1cccc(C=CC(=O)c2ccc(Cl)cc2)c1 | -5.84% (inactive)
c1ccc(-c2c[nH]c(-c3ccccc3)c2)cc1 | -3.72% (inactive)
Cn1cnnc1Sc1ccc(CN2CCN(C3CCCC3)C(CCO)C2)o1 (stereo not drawn) | 2.66% (inactive)
CN(c1ccccc1)S(=O)(=O)c1ccc(NC(=O)COc2ccccc2)cc1 | -1.05% (inactive)

SMILES | inhibition
CCCCCc1ccc(-c2cn(Cc3ccc4ccccc4c3)nn2)cc1 | -1.31% (inactive)
Cc1ccc(S(=O)(=O)NC[C@H]2O[C@@H](n3cnc4c(N)ncnc43)[C@H](O)[C@@H]2O)s1 | -0.852% (inactive)
COc1ccc(/C=C(/NC(=O)c2ccccc2)C(=O)Nc2cccc(C(=O)O)c2)cc1 | -4.34% (inactive)
COc1ccccc1-n1nnnc1S(=O)(=O)Cc1ccc(Cl)cc1 | 95.3% (active)
CC(=O)c1ccc(NC(=O)C(C)OC(=O)c2ccc(NS(=O)(=O)c3ccc4[nH]c(=O)[nH]c4c3)cc2)cc1 (stereo not drawn) | -8.65% (inactive)
C=CCC[C@@H](Cc1ccc(F)cc1)C(=O)OC[C@@H](C)NC(=O)[C@H](CC=C)CC(=O)N(CCO)Cc1ccccc1 | 3.24% (inactive)
Cc1c(NC(=O)Nc2ccccc2)cccc1[N+](=O)[O-] | -0.291% (inactive)
COc1ccccc1NC(=O)CN(c1ccccc1OC)S(=O)(=O)c1ccccc1 | 0.854% (inactive)
CC(C)Cc1nnc(NC(=O)CCc2ccccc2)s1 | -1.93% (inactive)
CCN(CC)S(=O)(=O)c1ccc(Cl)c(C(=O)NCCN2CCOCC2)c1 | 34.1% (active)
OC(COc1ccccc1)CN1CCN(c2cccc(Cl)c2)CC1 (stereo not drawn) | -5.9% (inactive)
Fc1ccc(NC(=S)N2CCc3[nH]c4ccccc4c3C2)cc1 | 0.223% (inactive)
CC(=O)OC1CCC2(C)C(=CCC3C4CC(=O)N(O)C(=O)C4(C)CCC32)C1 (stereo not drawn) | -3.51% (inactive)
CCC(Oc1ccccc1C)C(=O)Nc1ccc(S(=O)(=O)Nc2cc(C)on2)cc1 (stereo not drawn) | 71.5% (active)
CSc1ncccc1C(=O)N1CCCC(CCC(=O)NCc2ccccc2F)C1 (stereo not drawn) | 4.75% (inactive)
OC(CNCc1ccc2c(c1)OCO2)COc1ccccc1 (stereo not drawn) | -0.826% (inactive)
O=C(c1cccnc1)N(Cc1ccccc1)C(=O)c1cccnc1 | -4.97% (inactive)
O=C1N[C@@H](c2ccccc2)COC(=O)[C@H](Cc2ccc(F)cc2)C/C=C\C[C@@H]1CC(=O)N(CCO)Cc1ccccc1 | 2.21% (inactive)
O=C1CN(C(=O)COC(=O)/C=C/c2ccc(F)cc2)c2ccccc2N1 | -2.46% (inactive)
O=C(CN1CCN(c2ccccn2)CC1)NC1CCCCC1 | 11.4% (inactive)
COC(=O)Nc1sc2nc(C)cc(C)c2c1-n1cccc1 | 0.432% (inactive)

SMILES | inhibition
Cc1cc(OCCCC(=O)Nc2cc(S(=O)(=O)N3CCOCC3)ccc2N2CCOCC2)ccc1Cl | -3.89% (inactive)
CCOC(=O)C(C)n1cnc2sc(C)c(C)c2c1=O (stereo not drawn) | -4.48% (inactive)
Cc1ccc(S(=O)(=O)CCC(=O)OCC(=O)N(C)Cc2ccccc2)cc1 | -0.906% (inactive)
Cn1c(-c2ccccc2)c[n+]2c1CCCCC2 | -4.71% (inactive)
CSc1ncnc2c1ncn2CC(=O)C1CCC2C3CCC4=CC(=O)CCC4(C)C3CCC12C (stereo not drawn) | 2.07% (inactive)
O=C(Nc1nnc(SCc2c(Cl)cccc2Cl)s1)c1cccc([N+](=O)[O-])c1 | 76.9% (active)
CC(=O)OCC1(O)CC23CCC4c5ccoc5CCC4(C)C2CCC1C3 (stereo not drawn) | -3.61% (inactive)
Cc1[nH]n(-c2ccc([N+](=O)[O-])cc2)c(=O)c1C=NCCN1CCN(C(=O)c2ccccc2F)CC1 | 51.8% (active)
CCC(C)NC(=O)CN(C1CCCCC1)S(C)(=O)=O (stereo not drawn) | 7.29% (inactive)
N#CCCN1CCN(S(=O)(=O)c2ccc(S(=O)(=O)N3CCCC3)cc2)CC1 | 2.13% (inactive)
Cc1cnc(NC(=O)c2ccccn2)s1 | 54.3% (active)
Cc1sc2ncnc(N3CCC(C(=O)Nc4ccc(F)cc4Cl)CC3)c2c1C | -2.24% (inactive)
O=Cc1ccc(Oc2cccc(C(F)(F)F)c2)nc1 | 2.04% (inactive)
O=C(c1cccc(S(=O)(=O)N2CCCCCC2)c1)N1CCN(Cc2ccccc2)CC1 | -6.1% (inactive)
COc1ccc(CC(=O)Nc2nc(-c3ccc(F)c(F)c3)cs2)cc1OC | -3.84% (inactive)
COc1ccc(CCNc2nc(-c3cccc(NC(C)=O)c3)cs2)cc1OC | 57.3% (active)
CCCCNc1c(-c2ccc(OC)c(Sc3ccc(OC)cc3)c2)nc2ccc(Cl)cn12 | 0.771% (inactive)
COc1ccccc1N1CCN(/N=C/c2ccc(O)cc2O)CC1 | 77.6% (active)
O=C(Cc1ccc(NC(=O)C2CCCN(C(=O)CCc3ccccc3)C2)cc1)Nc1ccc(C(=O)N2CCOCC2)cc1 (stereo not drawn) | -8.09% (inactive)
CCCCn1c(=S)[nH]c2ccccc2c1=O | -2.2% (inactive)
